13 compounds from ChEMBL document CHEMBL2218924, “A broad activity screen in support of a chemogenomic map for kinase signalling research and drug discovery” (Biochem J, 2013) can be followed below.

The target in assay [1] is Rho-associated protein kinase 2 (Homo sapiens) (UniProt O75116). The conditions noted are these: at 1 µM.
The target is the same in assay [2]. The following applies: at 10 µM.
For assay [3], the target named is Proto-oncogene tyrosine-protein kinase receptor Ret (Homo sapiens) (UniProt P07949). The conditions noted are these: at 1 µM.
Assay [4] has the same target. The following applies: at 10 µM.
Assay [5] has as its target T1, Tyrosine-protein kinase receptor TYRO3 (Homo sapiens) (UniProt Q06418).
T1 sequence (whole entry): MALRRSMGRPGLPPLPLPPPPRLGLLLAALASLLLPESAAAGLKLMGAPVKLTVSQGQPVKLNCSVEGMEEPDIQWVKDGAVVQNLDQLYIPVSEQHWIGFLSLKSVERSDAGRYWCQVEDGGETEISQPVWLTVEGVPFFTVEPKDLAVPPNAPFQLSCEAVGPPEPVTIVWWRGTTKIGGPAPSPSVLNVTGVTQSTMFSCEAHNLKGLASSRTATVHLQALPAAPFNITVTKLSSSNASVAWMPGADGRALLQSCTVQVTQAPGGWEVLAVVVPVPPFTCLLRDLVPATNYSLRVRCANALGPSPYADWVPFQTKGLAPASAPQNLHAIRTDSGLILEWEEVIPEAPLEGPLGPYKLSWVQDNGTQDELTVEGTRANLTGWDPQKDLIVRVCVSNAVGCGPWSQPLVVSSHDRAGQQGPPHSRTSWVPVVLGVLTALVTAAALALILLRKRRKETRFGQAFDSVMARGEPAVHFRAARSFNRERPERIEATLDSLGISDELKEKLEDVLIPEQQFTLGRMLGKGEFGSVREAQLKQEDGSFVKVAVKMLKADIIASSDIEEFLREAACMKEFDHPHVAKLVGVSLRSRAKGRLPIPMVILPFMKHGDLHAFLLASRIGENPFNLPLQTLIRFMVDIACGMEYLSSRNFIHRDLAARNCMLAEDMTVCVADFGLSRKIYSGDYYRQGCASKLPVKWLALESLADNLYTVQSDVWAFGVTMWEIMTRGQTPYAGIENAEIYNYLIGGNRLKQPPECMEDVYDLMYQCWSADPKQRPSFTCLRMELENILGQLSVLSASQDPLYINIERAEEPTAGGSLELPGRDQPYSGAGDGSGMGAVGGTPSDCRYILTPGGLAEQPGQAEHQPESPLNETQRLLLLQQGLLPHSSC
The following applies: at 1 µM.

The target in assay [6] is Ribosomal protein S6 kinase alpha-1 (Homo sapiens) (UniProt Q15418). The conditions noted are these: at 1 µM.
Assay [7] shares this target. The conditions noted are these: at 10 µM.
Assay [8] addresses Ribosomal protein S6 kinase alpha-2 (Homo sapiens) (UniProt Q15349). The conditions noted are these: at 1 µM.
For assay [9] the target is unchanged. The following applies: at 10 µM.
Assay [10] concerns the target Ribosomal protein S6 kinase alpha-6 (Homo sapiens) (UniProt Q9UK32). The following applies: at 1 µM.
Assay [11] shares this target. The following applies: at 10 µM.
For assay [12], the target named is Mitogen-activated protein kinase 14 (Homo sapiens) (UniProt Q16539). The following applies: at 1 µM.
Mitogen-activated protein kinase 14 (Homo sapiens), sequence (Q16539 whole entry): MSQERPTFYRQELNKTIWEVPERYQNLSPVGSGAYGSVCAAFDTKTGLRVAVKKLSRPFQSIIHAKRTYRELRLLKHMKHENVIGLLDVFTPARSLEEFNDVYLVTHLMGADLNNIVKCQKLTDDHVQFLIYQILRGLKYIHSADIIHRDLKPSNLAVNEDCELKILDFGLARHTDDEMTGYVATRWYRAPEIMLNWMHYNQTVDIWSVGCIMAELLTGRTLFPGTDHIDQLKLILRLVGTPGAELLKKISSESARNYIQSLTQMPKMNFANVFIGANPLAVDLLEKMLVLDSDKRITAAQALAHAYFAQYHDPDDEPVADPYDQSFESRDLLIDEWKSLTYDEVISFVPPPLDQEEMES
For assay [13] the target is unchanged. The conditions noted are these: at 10 µM.
For assay [14], the target named is Macrophage-stimulating protein receptor (Homo sapiens) (UniProt Q04912). The following applies: at 10 µM.
Assay [15] deals with T1, Tyrosine-protein kinase receptor TYRO3 (Homo sapiens). The following applies: at 10 µM.
Assay [16] has as its target Proto-oncogene tyrosine-protein kinase ROS (Homo sapiens) (UniProt P08922). The conditions noted are these: at 1 µM.
Assay [17] shares this target. The following applies: at 10 µM.
The target in assay [18] is Ribosomal protein S6 kinase alpha-3 (Homo sapiens) (UniProt P51812). The conditions noted are these: at 1 µM.
The target is the same in assay [19]. The conditions noted are these: at 10 µM.
In assay [20] the target is Macrophage-stimulating protein receptor (Homo sapiens) (UniProt Q04912). The following applies: at 1 µM.

Each structure is given as a SMILES string.

Proto-oncogene tyrosine-protein kinase ROS (Homo sapiens), sequence (P08922 whole entry): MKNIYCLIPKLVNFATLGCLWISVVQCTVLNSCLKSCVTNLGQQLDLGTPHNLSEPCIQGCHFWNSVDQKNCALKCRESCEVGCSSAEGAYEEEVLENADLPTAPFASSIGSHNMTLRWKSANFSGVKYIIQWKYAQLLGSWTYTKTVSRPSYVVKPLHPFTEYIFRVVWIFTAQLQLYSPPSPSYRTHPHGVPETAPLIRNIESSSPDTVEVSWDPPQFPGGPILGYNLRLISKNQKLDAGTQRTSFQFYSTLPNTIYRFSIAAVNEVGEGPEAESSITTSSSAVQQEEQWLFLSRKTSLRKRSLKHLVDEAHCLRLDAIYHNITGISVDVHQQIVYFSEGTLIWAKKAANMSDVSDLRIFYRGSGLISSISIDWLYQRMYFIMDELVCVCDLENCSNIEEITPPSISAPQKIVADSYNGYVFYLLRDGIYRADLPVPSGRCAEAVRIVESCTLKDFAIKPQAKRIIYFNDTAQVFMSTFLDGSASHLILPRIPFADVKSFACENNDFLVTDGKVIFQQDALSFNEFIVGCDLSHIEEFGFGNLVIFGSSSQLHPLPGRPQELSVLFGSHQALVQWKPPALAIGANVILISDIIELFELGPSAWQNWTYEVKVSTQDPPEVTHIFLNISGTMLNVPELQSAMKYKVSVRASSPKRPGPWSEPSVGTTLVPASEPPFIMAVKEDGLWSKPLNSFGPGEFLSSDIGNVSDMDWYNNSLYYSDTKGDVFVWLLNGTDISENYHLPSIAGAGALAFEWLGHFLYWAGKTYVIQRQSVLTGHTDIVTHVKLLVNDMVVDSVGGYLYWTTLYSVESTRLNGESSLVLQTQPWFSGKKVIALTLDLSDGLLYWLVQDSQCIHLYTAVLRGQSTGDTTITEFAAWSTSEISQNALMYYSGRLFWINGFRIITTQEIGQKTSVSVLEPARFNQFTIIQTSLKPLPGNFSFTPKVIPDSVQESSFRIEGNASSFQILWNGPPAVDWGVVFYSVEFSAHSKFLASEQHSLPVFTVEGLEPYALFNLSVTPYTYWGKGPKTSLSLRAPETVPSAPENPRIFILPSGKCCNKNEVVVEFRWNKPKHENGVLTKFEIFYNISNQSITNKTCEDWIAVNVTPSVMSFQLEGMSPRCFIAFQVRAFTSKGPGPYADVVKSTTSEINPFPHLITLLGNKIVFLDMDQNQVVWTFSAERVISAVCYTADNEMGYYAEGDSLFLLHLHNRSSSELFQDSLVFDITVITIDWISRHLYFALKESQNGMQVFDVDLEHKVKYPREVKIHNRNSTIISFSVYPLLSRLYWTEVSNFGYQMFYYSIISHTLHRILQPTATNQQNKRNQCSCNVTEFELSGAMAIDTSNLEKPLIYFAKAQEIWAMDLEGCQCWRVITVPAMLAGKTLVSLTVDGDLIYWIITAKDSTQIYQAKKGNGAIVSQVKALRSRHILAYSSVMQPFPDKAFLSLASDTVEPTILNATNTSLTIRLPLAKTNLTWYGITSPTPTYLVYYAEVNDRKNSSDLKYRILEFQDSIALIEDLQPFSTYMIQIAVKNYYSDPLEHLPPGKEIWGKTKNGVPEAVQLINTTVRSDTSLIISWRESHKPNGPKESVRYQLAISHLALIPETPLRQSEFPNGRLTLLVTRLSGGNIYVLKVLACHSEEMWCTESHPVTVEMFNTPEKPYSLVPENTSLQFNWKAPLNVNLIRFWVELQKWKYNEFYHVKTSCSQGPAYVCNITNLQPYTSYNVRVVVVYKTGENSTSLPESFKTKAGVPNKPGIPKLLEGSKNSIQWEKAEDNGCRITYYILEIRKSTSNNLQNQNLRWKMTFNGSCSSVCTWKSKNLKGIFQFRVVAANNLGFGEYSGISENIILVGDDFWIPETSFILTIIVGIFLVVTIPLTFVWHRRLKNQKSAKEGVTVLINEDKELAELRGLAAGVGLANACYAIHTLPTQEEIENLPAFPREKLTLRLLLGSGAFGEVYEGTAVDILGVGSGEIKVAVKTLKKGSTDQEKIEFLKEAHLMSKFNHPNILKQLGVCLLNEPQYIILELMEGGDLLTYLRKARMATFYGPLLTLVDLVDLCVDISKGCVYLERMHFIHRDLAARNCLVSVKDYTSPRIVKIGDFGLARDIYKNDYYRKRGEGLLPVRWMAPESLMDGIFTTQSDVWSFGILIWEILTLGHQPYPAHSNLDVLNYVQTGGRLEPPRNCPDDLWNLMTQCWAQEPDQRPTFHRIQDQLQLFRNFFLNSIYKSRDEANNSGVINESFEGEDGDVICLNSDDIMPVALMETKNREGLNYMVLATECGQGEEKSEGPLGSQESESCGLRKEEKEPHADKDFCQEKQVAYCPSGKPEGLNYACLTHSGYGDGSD
Ribosomal protein S6 kinase alpha-2 (Homo sapiens), sequence (Q15349 whole entry): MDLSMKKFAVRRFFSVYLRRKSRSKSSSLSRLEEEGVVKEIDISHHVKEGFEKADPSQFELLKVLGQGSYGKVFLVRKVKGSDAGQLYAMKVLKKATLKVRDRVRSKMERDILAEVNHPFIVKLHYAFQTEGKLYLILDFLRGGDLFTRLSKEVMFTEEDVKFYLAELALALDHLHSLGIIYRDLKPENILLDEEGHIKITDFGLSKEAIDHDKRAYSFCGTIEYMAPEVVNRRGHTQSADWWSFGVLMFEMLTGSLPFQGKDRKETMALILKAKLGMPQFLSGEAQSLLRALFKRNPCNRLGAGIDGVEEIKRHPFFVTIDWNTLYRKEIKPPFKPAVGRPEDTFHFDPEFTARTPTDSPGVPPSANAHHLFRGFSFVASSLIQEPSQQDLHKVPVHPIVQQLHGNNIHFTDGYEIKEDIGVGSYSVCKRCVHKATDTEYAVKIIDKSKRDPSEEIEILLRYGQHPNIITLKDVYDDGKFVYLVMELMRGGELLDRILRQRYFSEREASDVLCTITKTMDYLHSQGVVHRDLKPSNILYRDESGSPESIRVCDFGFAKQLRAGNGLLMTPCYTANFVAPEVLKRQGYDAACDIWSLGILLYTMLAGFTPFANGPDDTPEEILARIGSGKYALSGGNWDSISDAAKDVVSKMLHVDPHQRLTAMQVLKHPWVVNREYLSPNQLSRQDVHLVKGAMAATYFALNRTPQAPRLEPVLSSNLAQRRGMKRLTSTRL
Rho-associated protein kinase 2 (Homo sapiens), sequence (O75116 whole entry, looked up): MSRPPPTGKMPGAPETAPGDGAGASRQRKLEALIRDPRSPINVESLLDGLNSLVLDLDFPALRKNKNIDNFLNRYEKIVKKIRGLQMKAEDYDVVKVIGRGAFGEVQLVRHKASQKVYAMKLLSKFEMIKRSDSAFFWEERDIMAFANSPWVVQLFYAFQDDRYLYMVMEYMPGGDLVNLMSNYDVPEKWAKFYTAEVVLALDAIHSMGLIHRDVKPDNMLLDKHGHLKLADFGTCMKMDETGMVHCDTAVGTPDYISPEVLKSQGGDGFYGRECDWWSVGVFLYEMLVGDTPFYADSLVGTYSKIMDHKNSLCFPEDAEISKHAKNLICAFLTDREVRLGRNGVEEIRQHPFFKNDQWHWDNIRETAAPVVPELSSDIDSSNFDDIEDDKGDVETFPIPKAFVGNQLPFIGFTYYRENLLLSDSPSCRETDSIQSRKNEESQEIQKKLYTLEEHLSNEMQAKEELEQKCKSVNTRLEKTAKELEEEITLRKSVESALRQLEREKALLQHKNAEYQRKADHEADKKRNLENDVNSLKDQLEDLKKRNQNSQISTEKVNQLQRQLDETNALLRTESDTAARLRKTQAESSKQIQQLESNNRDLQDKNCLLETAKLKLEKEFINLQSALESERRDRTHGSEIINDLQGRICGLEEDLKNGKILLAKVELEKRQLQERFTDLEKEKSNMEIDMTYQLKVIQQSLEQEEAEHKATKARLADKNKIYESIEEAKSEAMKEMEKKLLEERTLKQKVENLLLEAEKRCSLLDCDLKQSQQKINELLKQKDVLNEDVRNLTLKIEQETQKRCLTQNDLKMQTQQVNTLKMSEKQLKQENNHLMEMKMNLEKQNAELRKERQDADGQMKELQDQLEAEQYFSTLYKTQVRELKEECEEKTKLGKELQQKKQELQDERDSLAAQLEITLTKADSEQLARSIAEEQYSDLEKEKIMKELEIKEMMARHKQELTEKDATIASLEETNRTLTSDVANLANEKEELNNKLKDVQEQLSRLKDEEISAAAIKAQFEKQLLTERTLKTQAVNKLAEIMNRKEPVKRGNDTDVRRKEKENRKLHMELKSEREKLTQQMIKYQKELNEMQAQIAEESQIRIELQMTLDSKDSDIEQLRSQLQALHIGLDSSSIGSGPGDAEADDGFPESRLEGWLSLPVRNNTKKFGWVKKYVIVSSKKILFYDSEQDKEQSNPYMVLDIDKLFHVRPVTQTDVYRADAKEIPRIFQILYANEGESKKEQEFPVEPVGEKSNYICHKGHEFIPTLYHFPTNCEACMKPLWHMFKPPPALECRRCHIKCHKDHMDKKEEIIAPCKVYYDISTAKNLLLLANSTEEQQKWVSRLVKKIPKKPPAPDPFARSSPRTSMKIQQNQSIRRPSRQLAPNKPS

Turning to `CC(C)(C)c1nc2c3ccc(F)cc3c3c(=O)[nH]ccc3c2[nH]1`, the residual activity is 57% in [1]; 58% in assay [2]; 18% in assay [3]; 36% in assay [4]; 75% in [5]; 65% in [6]. In addition, the residual activity in assay [7] was 55%; in assay [8] it was 25%; in assay [9], 7%; in [10], 42%; in [11], 37%; in assay [12], 73%. The residual activity in [13] was determined as 69%.

For `Nc1ncnc2c1cnn2-c1ccccc1`, the residual activity worked out at 92% in [1]; 66% in assay [2]; 101% in [3]; 91% in [4]; 80% in assay [14]; 90% in assay [5]. Further, the residual activity in assay [15] came to 93%; in [7], 88%; in assay [9] it was 84%; in [12], 83%.

`Cn1c2ccccc2c2c3c(c4c5ccccc5n(CCC#N)c4c21)CNC3=O`: the residual activity is 43% in assay [1]; 31% in assay [2]; -1% in [3]; 1% in assay [4]; 1% in assay [16]; 3% in [17]. In addition, the residual activity in assay [6] is 7%; in assay [7], 4%; in assay [18], 1%; in assay [19], 1%; in assay [8] it was 0%; in [9], -1%. The residual activity in assay [10] and in [11] was 4% throughout.

With `Nc1ncnc2[nH]nc(Nc3ccc(F)cc3)c12`, the residual activity was 104% in assay [1]; 91% in assay [2]; 72% in assay [3]; 18% in assay [4]; 67% in assay [14]; 104% in assay [16]. In addition, the residual activity in [17] was 95%; in assay [5] it was 104%; in assay [15], 50%; in assay [6], 106%; in assay [7], 64%; in assay [18], 42%. Also, the residual activity amounted to 24% in assay [19]; 59% in assay [8]; 17% in assay [9]; 48% in assay [10]; 30% in assay [11]; 78% in assay [12]. The residual activity in assay [13] stood at 47%.

Consider `CC(C)c1nn(-c2c(Cl)cccc2Cl)c2nc(Cc3ccc(OCCO)cc3)[nH]c(=O)c12`, for which the residual activity amounted to 98% in [1]; 96% in [2]; 103% in assay [3]; 92% in assay [4]; 88% in assay [20]; 92% in assay [14]. The residual activity in assay [16] turned out to be 106%; in [17], 88%; in assay [5], 103%; in assay [15] it was 104%; in assay [6] it was 105%; in assay [7], 56%. For the same compound, the residual activity was 46% in assay [18]; 29% in [19]; 88% in assay [8]; 47% in assay [9]; 71% in [10]; 49% in assay [11]. Further, the values for the residual activity in assay [12] and in assay [13] were 92% and 82%, respectively.

`Nc1n[nH]c2nc3ccccc3nc12`: the residual activity in assay [1] is 94%; in assay [2], 84%; in assay [3], 100%; in assay [4] it was 82%; in assay [5], 99%; in assay [15], 100%. In addition, the residual activity in [6] came to 118%; in [7], 87%; in assay [18] it was 65%; in assay [19] it was 54%; in assay [8], 93%; in [9], 77%. In addition, the residual activity in [10] was 83%; in assay [11] it was 71%; in [12], 90%; in assay [13] it was 97%.

Consider `CC(C)[C@H](CO)Nc1nc(Nc2cc(N)cc(Cl)c2)c2ncn(C(C)C)c2n1`, for which the residual activity came to 91% in [1]; 52% in [2]; 83% in [3]; 21% in assay [4]; 96% in [20]; 62% in assay [14]. Further, the residual activity was 84% in assay [5]; 53% in [15]; 32% in assay [6]; 6% in [7]; 18% in [10]; 6% in [11]. The residual activity in assay [13] turned out to be 95%.

Take `N#C/C(=C\c1ccc(O)c(O)c1)C(=O)NCc1ccccc1`: the residual activity in [1] worked out at 103%; in assay [2], 78%; in assay [7] it was 102%; in assay [18], 67%; in assay [19] it was 45%; in [8], 122%. In addition, the residual activity in assay [12] stood at 72%; in [13], 102%.

On to `COc1ccc(Cl)cc1NC(=O)Nc1cc(C)nc2ccccc12`, for which the residual activity in assay [1] was found to be 96%; in [2] it was 79%; in [3], 93%; in assay [4], 87%; in assay [16] it was 96%; in assay [17] it was 92%. Moreover, the values for the residual activity in assay [12] and in [13] were 82% and 91%, respectively.

Take `O=C1NC(=O)c2c1c1c3ccccc3[nH]c1n1cncc21`: the residual activity in assay [1] amounted to 88%; in [2] it was 85%; in [3], 59%; in assay [4], 33%; in assay [20], 73%; in [14], 71%. Besides, the residual activity was found to be 97% in [16]; 88% in assay [17]; 95% in [5]; 69% in assay [15]; 58% in assay [6]; 43% in assay [7]. Besides, the residual activity in assay [18] is 57%; in assay [19], 24%; in [8] it was 33%; in [9] it was 15%; in assay [10] it was 37%; in [11], 36%. Also, the figures for the residual activity in assay [12] and in assay [13] were 93% and 87%, respectively.

Take `Nc1nc(Nc2ccc(S(N)(=O)=O)cc2)nn1C(=O)c1c(F)cccc1F`: the residual activity is 16% in assay [1]; 3% in [2]; 81% in assay [20]; 33% in [14]; 101% in [16]; 82% in assay [17]. Further, the residual activity in [5] was 81%; in [15] it was 28%; in [6], 28%; in assay [7] it was 8%; in [18], 32%; in assay [19], 8%. The residual activity in assay [8] came to 19%; in [9], 4%; in assay [10], 27%; in assay [11], 2%.

As to `CSc1nc(-c2ccc(F)cc2)c(-c2ccnc(NC(C)c3ccccc3)c2)[nH]1` (stereo not drawn), the residual activity in [1] came to 101%; in assay [2], 96%; in assay [3] it was 66%; in assay [4], 28%; in [20] it was 98%; in [14], 83%. In addition, the residual activity in assay [5] was determined as 100%; in [15], 99%; in assay [6], 82%; in assay [7], 74%; in [18], 81%; in assay [19] it was 50%. For the same compound, the residual activity was 40% in assay [8]; 42% in assay [9]; 86% in assay [10]; 69% in [11]; -1% in assay [12]; 0% in assay [13].

Regarding `COc1cc2nccc(Oc3ccc(NC(=S)NC(=O)c4ccccc4C)cc3)c2cc1OC`, the residual activity in assay [1] amounted to 87%; in [2], 70%; in [3], 75%; in assay [4], 78%; in assay [20] it was 30%; in [14] it was 0%. In addition, the residual activity in assay [16] is 79%; in assay [17], 52%; in assay [5], 45%; in assay [15] it was 18%; in assay [6], 96%; in assay [7], 81%. In addition, the residual activity in assay [18] amounted to 70%; in assay [19], 19%; in assay [10] it was 88%; in assay [11], 123%; in assay [12], 82%; in assay [13], 68%.
